# According to PubChem BioAssay (NCATS):
# Inconclusive results are not listed. A number with no mark means an inactive call. Active and inactive are the calls of the source. Calls come from the whole dose curve; as a rule, active = well fitted cell-killing curve with a large enough effect; inconclusive = small, poorly fitted or top-dose-only effect, or effect the other way; inactive = no such curve, though single readings can be large or run the other way.
# Test: Viability qHTS for spleen associated tyrosine kinase inhibitor (SYKi) drug resistant MV4-11 cells (AID 1963824); note: nearly all actives have a fitted effect of over 35% in size
# In short: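 SYK inhibitor-resistant MV4-11 AML cells, 500 per well, added to predispensed compounds and incubated 72 hr at 37 C, 5% CO2. Viability measured by CellTiter-Glo luminescence after 10 min at room temperature.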
# Potency is the fitted concentration of half-maximal effect.
Compound,Potency,"viability, % of control"
C=C1C(=O)OC2CC(C)=C(C(C)CCCOC(C)=O)C(OC(=O)CC(C)CC)C12 (centres undefined),2.52 µM (active),
COc1ccc(-c2nc(-c3cc(C(F)(F)F)cc(C(F)(F)F)c3)n(Cc3ccc(C(N)=O)cc3)c2-c2ccc(OC)cc2)cc1,3.66 µM (active),
CN1C(=O)c2ccccc2NC(=O)[C@]12O[C@@H]2c1cccc(O)c1,inactive,
O=C1/C(=C/c2ccc(O)c(O)c2)Oc2ccccc21,0.517 µM (active),
COC(=O)C1(C)c2[nH]c3ccccc3c2CCN1C(=O)CCl (centres undefined),2.91 µM (active),
CC(C)(CO)c1cc2cc(NC(=O)C3(c4ccc5c(c4)OC(F)(F)O5)CC3)c(F)cc2n1CC(O)CO (centres undefined),16.4 µM (active),
CN(C)CCOC(C)(c1ccccc1)c1ccc(Cl)cc1 (centres undefined),16.4 µM (active),
C[C@@H]1O[C@@H](O[C@H]2[C@H](O[C@H]3CC[C@@]4(C)C(CC[C@]5(C)C4CC=C4[C@@H]6CC(C)(C)CC[C@]6(C(=O)O)CC[C@]45C)[C@]3(C)CO)OC[C@H](O)[C@@H]2O)[C@H](O)[C@H](O[C@@H]2OC[C@@H](O)[C@H](O)[C@H]2O)[C@H]1O (some centres undefined),4.91 µM (active),
COc1cc2c(cc1OC)CC(=O)N(CCCNC[C@H]1Cc3cc(OC)c(OC)cc31)CC2,16.4 µM (active),
C/C1=C\CC(C)(C)/C=C/C/C(C(=O)O)=C/CC1,23.1 µM (active),
CCN(CC)CCCS(=O)(=O)N[C@H](CCc1ccccc1)c1nc(Cc2ccc(Br)cc2)no1,20.6 µM (active),
CC(O)/C=C/C1(O)C2(C)COC1(C)CC(O)C2 (centres undefined),inactive,
c1ccc(Nc2nc3c(s2)CCCc2[nH]ncc2-3)nc1,14.6 µM (active),
CC(C(=O)O)C1CCC2(C)C3C(=O)C=C4C(CCC(=O)C4(C)C)C3(C)CCC12C (centres undefined),inactive,
COc1cnc(-c2ccc(Cn3c(CC(C)(C)C(=O)O)c(SC(C)(C)C)c4cc(OC[C@@H]5Cc6ccccc6N5C(C)=O)ccc43)cc2)nc1,12.8 µM (active),
COc1c(-c2ccc3cc(NS(C)(=O)=O)ccc3c2)cc(-n2ccc(=O)[nH]c2=O)cc1C(C)(C)C,16.4 µM (active),
C=C[C@]1(C)C[C@H](O)[C@H]2C(=C)C(=O)O[C@@H]2[C@H]1C(=C)CO,14.6 µM (active),

Compound,Potency,"viability, % of control"
C/C=C(\C)C(=O)OC1C[C@@]2(COC(C)=O)O[C@H]2/C=C\[C@@]2(C)O[C@@H]2[C@H]2OC(=O)C(COC(C)=O)=C12 (some centres undefined),4.47 µM (active),
COC(=O)C1=CO[C@@H](O[C@@H]2O[C@H](CO)[C@@H](O)[C@H](O)[C@H]2O)[C@@H]2[C@@H](C(=O)O)CC[C@H]12,inactive,
C=CC(C)(C)C12CC3C(=O)NC(Cc4cnc[nH]4)C(=O)N3C1Nc1ccccc12 (centres undefined),inactive,
CCC(C)C(=O)O[C@H]1[C@@H](O[C@H]2O[C@H](CO)[C@@H](O)[C@H](O)[C@H]2O)O[C@H](CO)[C@@H](O)[C@@H]1O (some centres undefined),inactive,
CC(C)n1nc(C#Cc2ccccc2)c2c(N)ncnc21,8.2 µM (active),
CC(F)(F)CN1CCOc2c(nn(-c3ccccc3Cl)c2-c2ccc(Cl)cc2)C1=O,20.6 µM (active),
C[C@@H]1O[C@@H](O[C@@H]2[C@@H](O)[C@@H](O[C@]3(CO)O[C@H](CO)[C@@H](O)[C@@H]3OC(=O)/C=C/c3ccc(O)cc3)O[C@H](CO)[C@H]2OC(=O)/C=C/c2ccc(O)cc2)[C@H](O)[C@H](O)[C@H]1O[C@@H]1O[C@@H](C)[C@H](O[C@@H]2OC[C@](O)(CO)[C@H]2O)[C@@H](O)[C@H]1O,,102% [at 9.25 µM]
CCOC(=O)CCNc1cc(N2CCc3ccccc3CC2)nc(-c2cccnc2)n1,14.6 µM (active),
CC1OC(OC2C(O)COC(O[C@@H]3[C@@H](O)[C@@H](O)[C@H](OC4C(OC(=O)[C@]56CCC(C)(C)CC5C5=CCC7[C@@]8(C)C[C@H](O)[C@H](OC9OC(CO)C(O)C(O)C9O)[C@@](C)(CO)C8[C@H](O)C[C@@]7(C)[C@]5(C)CC6)OCC(O)C4O)O[C@H]3C)C2O)C(O)C(O)C1O (some centres undefined),1.23 µM (active),
COc1cc(C[C@H]2C(=O)OC[C@@H]2Cc2ccc(OC)c(OC)c2)ccc1O,0.255 µM (active),
O=C(c1ccc(F)c(F)c1Nc1ccc(I)cc1F)N1CC(O)(C2CCCCN2)C1 (centres undefined),0.326 µM (active),
CC(C)n1cc(-c2ccc(Oc3ccccc3)cc2)c2c(N)ncnc21,0.206 µM (active),
CC[C@@H](C)[C@@H]1OC2(C=C[C@H]1C)C[C@@H]1C[C@H](C/C=C(\C)[C@H](O[C@H]3C[C@H](OC)[C@H](O[C@H]4C[C@H](OC)[C@H](NC(C)=O)[C@H](C)O4)[C@H](C)O3)[C@H](C)/C=C/C=C3\CO[C@H]4[C@H](O)C(C)=C[C@@H](C(=O)O1)[C@@]34O)O2 (some centres undefined),2.27 µM (active),
N=C1N=C(N)c2cc3ccccc3cc21,38.6 µM (active),
C=C[C@](C)(CC/C=C(\C)C(=O)O)O[C@@H]1OC[C@H](O)[C@H](O)[C@H]1O,inactive,
COc1ccc2c(c1O[C@H]1CCNC1)CCC2,inactive,
CC[C@H]1OC(=O)[C@H](C)[C@@H](O[C@H]2C[C@@](C)(OC)[C@@H](O)[C@H](C)O2)[C@H](C)[C@@H](O[C@@H]2O[C@H](C)C[C@H](N(C)C)[C@H]2O)[C@](C)(O)C[C@@H](C)/C(=N/OCOCCOC)[C@H](C)[C@@H](O)[C@]1(C)O,inactive,
